Measured values reported in PubChem BioAssay (NCI).
“And” between values parts separate entries of the source, which are not always exact repeats. Equal values may be shown once. Compounds without any hit were thinned out: in the full panel of roughly 83,000, 20% have a hit.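 For each line, cells grew in 96-well plates with the test compound present at a single concentration for 48 hours.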 The source made the active and inactive calls. The calls were made as follows: active = growth percent below 10; inactive = the rest.

System: HL-60(TB) leukemia
Assay: NCI-60 one-dose screen, 48 h (100 = growth as untreated, 0 = no growth, -100 = all killed)
Conditions: 10 µM unless noted

Structure (SMILES) | growth
C[C@@H](NC(=O)[C@@H](CC(=O)N1CCC(N2CCCCC2)CC1)N1C(=O)[C@@H](N2C(=O)OC[C@@H]2c2ccccc2)[C@H]1/C=C/c1cccc(Cl)c1)c1ccccc1 | 66.3% (inactive)
NC(=O)NO | 82.9% (inactive) and 72.8% (inactive)
COc1cc2c(Nc3ccc(Cl)c(Cl)c3F)ncnc2cc1OCC1C[C@@H]2CN(C)C[C@@H]2C1 (stereo partly specified) | -53.2% (active) and 41.1% (inactive)
CCOC(=O)C1=CN(C)C=C(C(=O)OCC)C1c1cc(Br)c(OCC)c(OC)c1 | 66.7% (inactive)
c1ccc2cc(C[n+]3ccn(Cc4ccc5ccccc5n4)c3)ccc2c1 | -42.3% (active) and -25.4% (active)
COc1ccc(-c2nc3sccn3c2/C=C/C(=O)c2ccc3c(c2)OCO3)cc1 | 79.6% (inactive)
